# Screening results from PubChem.
# Mm-Cpn inhibitor: inhibitors of Methanococcus maripaludis chaperonin TRiC (MmCpn); purified Mm-Cpn ATPase, ADP Transcreener TR-FRET; Potency, µM (top dose mostly 76.9 µM), for the others: at the highest dose activity, negative = inhibition, actives largely listed as inhibitors; actives 0.031% (n = 330,000); further: potency means the concentration at half of the fitted maximal effect; nearly all actives have a fitted effect of over 80% in size
#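 Purified archaeal chaperonin (25 nM final) was preincubated with compound for 10 min at 37°C, then ATP (10 uM final) was added for 30 min at 37°C in Tris pH 7.4/KCl/MgCl2/DTT buffer. ADP was quantified by HTRF Transcreener TR-FRET.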
# PLK1 PBD inh: PLK1 (human) polo-box domain binding inhibition; P53350; Plk1 PBD binding of FITC phosphopeptide, fluorescence polarization; actives 2.8% (n = 360,000); Potency, µM, for the others: max response, negative = inhibition, usual class: inhibitors; further: potency means the concentration at half of the fitted maximal effect; series mostly up to about 57 µM; nearly all actives have a fitted effect of over 65% in size
# VDR inhibitor: vitamin D3 receptor (human) inhibition | P11473 | VDR-SRC2-3 peptide fluorescence polarization, 2 h | Potency, µM, inactives show max response, negative = inhibition, usual class: inhibitors | actives 0.93% (n = 400,000); further: potency means the concentration at half of the fitted maximal effect
# Target sequence (P11473 whole entry, looked up): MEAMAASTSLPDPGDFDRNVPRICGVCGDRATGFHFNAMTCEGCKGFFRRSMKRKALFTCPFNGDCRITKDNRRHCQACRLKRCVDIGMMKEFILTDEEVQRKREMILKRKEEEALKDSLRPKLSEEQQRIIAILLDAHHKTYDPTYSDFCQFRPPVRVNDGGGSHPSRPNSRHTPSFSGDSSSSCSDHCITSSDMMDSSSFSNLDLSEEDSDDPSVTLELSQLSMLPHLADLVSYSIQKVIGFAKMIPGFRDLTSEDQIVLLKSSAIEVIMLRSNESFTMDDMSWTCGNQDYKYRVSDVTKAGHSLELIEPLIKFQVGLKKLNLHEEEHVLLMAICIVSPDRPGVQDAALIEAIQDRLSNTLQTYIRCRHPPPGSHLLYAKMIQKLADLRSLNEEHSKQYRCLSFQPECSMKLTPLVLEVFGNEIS
#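 Reagent solutions, kept cold and dark, are dispensed first; compounds are then pinned in at 23 nl, plates briefly spun, and incubated 2 h at ambient temperature. Inhibition of VDR–SRC2-3 peptide binding is read by fluorescence polarization.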
# Sfp inh: blocks B. subtilis Sfp PPTase activity | Q9F4F7 | Biochemical Sfp PPTase activity, qHTS | Potency, µM, for the others: largest response in the series, negative = inhibition, actives largely listed as inhibitors | actives 3.5% (n = 310,000) | AID 1490;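 further: the enzyme is Sfp with the accession as filed and its product quenches rhodamine fluorescence; potency means the concentration at half of the fitted maximal effect; 0% = enzyme reaction without inhibitor and -100% = no enzyme wells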
#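 Reaction rates are the 30-min fluorescence difference (ex 525, em 598 nm) in wells containing 15 nM Sfp, 5 uM rhodamine-CoA and 12.5 uM BHQ-2-YbbR at pH 7.6 with 10 mM MgCl2.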
# G9a block: inhibitors of human histone lysine methyltransferase G9a; G9a H3K9 monomethylation, AlphaScreen, 2 h; Potency, µM (top dose mostly 102 µM), for inactives: top-dose activity, negative = inhibition, most hits filed as inhibitors; actives 8.8% (n = 350,000); Q96KQ7; further: potency means the concentration at half of the fitted maximal effect; nearly all actives have a fitted effect of over 75% in size
#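 Readings reflect AlphaScreen signal from monomethyl-H3K9 antibody detection. HMT at 20 nM; substrate b-H3K9 500 nM; cofactor SAM 20 uM; 2 h RT reaction; compounds tested as titrations in qHTS with 15 min preincubation.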
# CCT chaperon mod: changes cytosolic chaperonin activity; purified chaperonin ATPase assay, HTRF ADP detection, 30 min; activity change, % (concentration not given with the values), hits read low; actives 0.3% (n = 360,000); AID 651819; in the data active means activity change below about -30%
#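 First, chaperonin was dispensed at 40 nM or 20 nM final depending on batch activity. Next, compounds were pinned at 76 uM and ATP added at 10 uM. After 30 min at 37 °C, ADP detection reagents ran 30 min at ambient temperature.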
# Starred values were filed as active, the others as inactive; u = inconclusive; x = not tested or not shown; ! = not confirmed by another sample; [ ] = another dose, or the depositor's remark. Compounds with a hit are over-represented: about 10% of the library has one in this group of screens. Unless noted, the call rests on the fitted dose curve; in most records, active means well fitted curve in the direction sought with a large enough effect; inconclusive means small, poorly fitted or top-dose-only effect, or another doubt; inactive means no such curve, though single readings can be large; an effect the other way counts as inactive or inconclusive. Unless noted, on the % scale 0 is the no-effect control and ±100 the full control effect.
SMILES,Mm-Cpn inhibitor,PLK1 PBD inh,VDR inhibitor,Sfp inh,G9a block,CCT chaperon mod
CC(C)/C(=N\NS(=O)(=O)c1ccc(Br)cc1)c1cccs1,1%,24µM*,-11%,18%,u,0
O=C1C(=O)N(CC2CCCO2)C(c2ccccc2[N+](=O)[O-])/C1=C(/O)c1ccccc1 (configuration not stated),0%,u,-1%,u,32µM*,-49*
CCOC(=O)c1cnc2c(C)cccc2c1Nc1ccc(N2CCOCC2)cc1,2%,x,x,-29%,28µM*,x
COCCn1c(N)c(N(Cc2ccccc2)C(=O)CN2C(=O)NC(C)(c3ccccc3)C2=O)c(=O)[nH]c1=O (configuration not stated),-2%,2%,12%,22%,14%,0
Cc1ccccc1OCC(=O)N/N=C/C=C/c1ccccc1,1%,30µM*,u,19%,10%,0
Cc1cc(C)cc(OCC(=O)N(Cc2ccco2)Cc2ccccc2Cl)c1,x,x,4%,x,-3%[59 µM],x
C=Cc1ccc(CN2CCCN(Cc3ccc(F)cc3)S2(=O)=O)cc1,2%,2%,4%,6%,50%,1
Cn1c(NC(=S)Nc2ccccc2)nc2ccccc21,-10%,24µM*,u,18%,22%[59 µM],-4
CCOc1ccccc1C1C(C#N)=C(N)Oc2cc(C)n(C)c(=O)c21 (configuration not stated),2%,-10%,-5%,6%,-8%[59 µM],-2
COC(=O)c1c(NC(=O)CN2C(=O)c3ccccc3C2=O)sc(Cc2ccc3c(c2)OCO3)c1C,1%,-8%,-2%,6%,50µM*,1
Cn1cc(/C=N/NC(=O)c2cc3cc(Br)ccc3o2)c2ccccc21,0%,5%,-26%,-5%,50µM*,-2
CCC1CCCCN1C(=O)CSc1n[nH]c(-c2ccccc2Cl)n1 (configuration not stated),x,x,11%,x,-36%[59 µM],x
CCCCC(C(=O)NC1CCCC1)N(Cc1ccco1)C(=O)Cn1nnc(-c2ccc(F)cc2)n1 (configuration not stated),2%,24µM*,-17%,11%,-43%[59 µM],-11
Cc1ccc(OCC(=O)NNC(=S)NC(=O)C2CCCCC2)c(C)c1,-1%,-2%,8%,30%,18µM*,-3
CCOC(=O)CC(=O)CSc1ccc2nnc(-c3cccc(F)c3)n2n1,-2%,-5%,1%,-3%,-30%,-4
CC1=CC(C)(C)Nc2ccc(OC(=O)CN3C(=O)c4cccc5cccc(c45)C3=O)cc21,-1%,u,u,40µM*,8.9µM*,-3
CCNC(=O)/C(C#N)=C/c1c(N2CCN(c3ccc(OC)cc3)CC2)nc2c(C)cccn2c1=O,1%,24µM*,u,-7%,40µM*,0
CC1(C)CCC(C)(C)c2cc(C(=O)Nc3ccc(C(=O)O)cc3)ccc21,x,x,79µM*!,24%,25%[59 µM],x
CCc1nn(CC(=O)Nc2ccc(NC(C)=O)cc2)c(=O)c2cc3sccc3n12,x,x,-27%,x,-33%[59 µM],x
CCC(CC)C(=O)Nc1ccc2nc(SCC(=O)N3CCc4ccccc43)sc2c1,x,x,4%,x,7%[59 µM],x
Cc1ccccc1NC(=O)CSc1nc(-c2ccccc2)cn1-c1ccccc1F,x,x,1%,x,11µM*,x
CCCOc1cccc(C(=O)N(Cc2ccc(C)o2)C2CCS(=O)(=O)C2)c1 (configuration not stated),x,x,6%,x,-12%[59 µM],x
COc1ccc(-c2cn3nc(N4CCC(C(=O)NCc5cccc(Cl)c5)CC4)sc3n2)cc1,x,x,9%,x,5%[59 µM],x
COC(=O)CN1C(=S)N(c2ccc(OC)cc2)C(=O)/C1=C/c1ccc(N2CCOCC2)cc1,-3%,-23%,-11%,6%,32µM*,-3
COc1ccc(CCNC(=O)c2csc3c2CCCCC3)c(OC)c1,x,x,1%,x,1%[59 µM],x
CO/N=C(\C(=O)NC1C(=O)N2C(C(=O)OCOC(=O)C(C)(C)C)=C(/C=C\c3scnc3C)CSC12)c1csc(N)n1 (configuration not stated),x,x,35µM*,-66%,-36%[2.33 µM],x
Cc1cccc(/C=N/NC(=O)Cn2nc(C)cc2C)n1,2%,-5%,-1%,u,-24%[59 µM],0
COc1ccccc1Nc1nc(C)cc(C)c1C(N)=O,0%,-6%,-4%,24%,8%[59 µM],-2
